Screening results deposited in PubChem by several laboratories.
Sampled rows, rich in hits. Any-hit rate of the full collection: about 2.8%.
zVAD death inh – L929 zVAD cell death inhibition | L929 zVAD necroptosis rescue, ATP luminescence, 24 h; with zVAD 60 µM | viability rescue, % at 10 µM | 0.38% of 220,000 active;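 active means activation, scaled between plate controls, above about 75%, limit read from the data; inactive means activation under that limit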;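 further: 0% = zVAD with DMSO and 100% = DMSO alone without zVAD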
TNF death inh – inhibitors of TNF-alpha induced necroptosis in Jurkat FADD-/- cells; AID 463075; Jurkat FADD-/- TNF necroptosis rescue, ATP luminescence, 24 h; 0 = TNF only, 100 = no-TNF cells; 0.068% of 220,000 active; activation (protection from cell death), % at 10 µM;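 active means activation, meaning protection from cell death, of at least 50% relative to plate controls; inactive means activation below 50%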;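 further: necroptosis triggered by 40 ng/mL TNF-alpha added together with compound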
Mcl1 Bid PPI – Mcl-1/Bid interaction inhibition; Q07820; TR-FRET Mcl-1/Bid-Dy647 peptide binding, 1536-well; inhibition, % at 21.7 µM; 0.97% of 220,000 active;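 active means compounds that cut the binding signal by more than half at the single screening dose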;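 further: His-tagged Mcl-1 with europium anti-His antibody binding Bid BH3 peptide; 0% = Mcl-1 plus peptide wells and 100% = peptide-only wells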
Target sequence (Q07820 whole entry, looked up): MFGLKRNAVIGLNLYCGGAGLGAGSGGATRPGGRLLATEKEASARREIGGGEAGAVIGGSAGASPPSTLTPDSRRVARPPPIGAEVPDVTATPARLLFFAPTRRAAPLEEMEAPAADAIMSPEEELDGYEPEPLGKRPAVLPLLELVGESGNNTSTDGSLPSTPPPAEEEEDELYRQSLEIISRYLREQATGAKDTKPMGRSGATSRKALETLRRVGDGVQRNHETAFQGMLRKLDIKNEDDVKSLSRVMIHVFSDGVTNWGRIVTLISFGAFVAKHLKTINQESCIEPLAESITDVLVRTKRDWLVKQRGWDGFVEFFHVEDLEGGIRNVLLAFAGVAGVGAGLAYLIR
Mcl1 Noxa PPI – Mcl-1/Noxa interaction inhibition | Q07820 | TR-FRET Mcl-1/Noxa peptide binding, 2 h | inhibition, % at 21.7 µM | 1.5% of 220,000 active;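 active means compounds that cut the protein-peptide binding signal by more than 50% relative to plate controls in a single-dose test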;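 further: His-tagged Mcl-1 with rhodamine Noxa BH3 peptide and terbium anti-His antibody; 0% = Mcl-1 plus Noxa peptide wells and 100% = peptide-only wells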
Calpain2 inh – calpain II (pig) inhibition | AID 1236 | 0.37% of 220,000 active | purified calpain II, fluorogenic peptide substrate, 30 min | inhibition, % at 16 µM;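 active means inhibition above about 50%, limit read from the data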
Mcl-1 Bim block – inhibitors of Bim-Mcl-1 interaction, human; Q07820; inhibition, % at 10 µM; AID 1009; Bead-based flow cytometry, Bim peptide-Mcl-1 binding; 0.1% of 190,000 active; in the data active means inhibition above about 40%;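 further: 0% = no compound tracer wells and 100% = peptide blocker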
Starred values were filed as active, the others as inactive; . = no result given.

SMILES	zVAD death inh	TNF death inh	Mcl1 Bid PPI	Mcl1 Noxa PPI	Calpain2 inh	Mcl-1 Bim block
Cc1ccc2[nH]c(=O)c(CN(Cc3ccccc3Cl)C(=O)N3CCOCC3)cc2c1	0	-6	3	18	-34	1
O=C(Cn1nnc(-c2ccccc2F)n1)Nc1ccc(S(=O)(=O)NC2CCCC2)cc1	0	-3	-3	-23	2	-6
COc1cc(C2Nc3cccc4cccc(c34)N2)cc(OC)c1O	4	-12	10	100*	-47	12
O=C(CSc1nnnn1-c1ccccc1)N1N=CCC1c1ccccc1 (centres undefined)	14	97*	0	17	-14	-11
O=C(O)CCCNc1ccc(S(=O)(=O)Nc2ccccc2C(=O)O)cc1C(=O)O	2	0	22	60*	-17	-4
Cc1ccsc1/C=C/C1=Cc2c(sc(NC(=O)CSc3n[nH]c(N)n3)c2C#N)C(C)(C)C1	1	-23	-25	89*	-124	3
O=C(Cc1cc(=O)[nH]c(=O)[nH]1)NCc1ccccc1	.	0	-9	8	-22	-2
COc1cc(OC)cc(C(=O)N[C@H](C(=O)OCC(=O)NC(=O)c2cccn2C)C(C)C)c1	3	0	92*	16	-23	0
COc1cccc2c1C(=O)c1c(O)c3c(c(O)c1C2=O)C[C@@](O)(C(=O)CO)C[C@@H]3O[C@H]1C[C@H](N)[C@H](O)[C@H](C)O1	56	-25	10	60*	-53	34
CCc1c(C(=O)OCc2ccccc2)[nH]c(C)c1C	68	0	-22	0	4	.
CC(=O)Nc1ccccc1N(C)S(=O)(=O)c1ccc(C)cc1	0	-12	-1	15	-9	0
CCC1CCCCN1S(=O)(=O)c1ccc(S(=O)(=O)N(Cc2ccccn2)CC2CCCO2)cc1 (centres undefined)	1	5	-15	90*	12	1
O=C(CSc1nc(-c2ccccc2)cc(C(F)(F)F)n1)N1CCOCC1	0	1	77*	19	12	1
O=C(/C=C/c1ccc(Br)cc1)c1ccc(NC2=NCCCS2)cc1	0	-4	8	49	-8	0
O=C(N=Nc1c(O)[nH]c2ccc(Cl)cc12)c1cc(-c2cccs2)nc2ccccc12	0	1	85*	60*	89*	-1
Cc1ccc(NC(=S)N(Cc2ccc(Br)cc2)Cc2ccc(C(=O)O)cc2)cc1C	1	1	-7	3	-51	-5
COC/C=C/C1=CC2=CC(=O)C(C)(OC(=O)c3cnc4ccccc4n3)C(=O)C2=CN1Cc1ccc(OC)cc1 (centres undefined)	70	-9	-37	57*	1	.
CCOC(=O)c1ccc(N=Nc2c(C)c(C#N)c(O)[nH]c2=O)cc1	0	-3	-22	88*	-101	-2
CCC(=O)n1nc(-c2cccnc2)nc1NCc1cccs1	73	1	0	5	-28	-1
CC(C)c1nnc(-c2ccc(Cl)cc2)c(N(C)C)n1	0	75*	-24	-24	17	0
Clc1ccc(CSc2nnc(-c3ccccn3)n2Cc2ccco2)c(Cl)c1	1	0	4	2	1	0
O=C(NCC1CCCO1)c1ccc(CSCc2cccc(F)c2)o1 (centres undefined)	1	0	89*	7	-39	-2
COc1ccccc1/C=c1\sc2nc(-c3ccccc3OC)nn2c1=O	1	-15	-4	-2	-64	-1
CC(C)(C)NC(=O)C(c1ccccn1)N(C(=O)c1csnn1)C1CCCC1 (centres undefined)	1	4	-81	7	-20	.
O=C1NCCN1C(=O)N(c1ccccc1)c1ccccc1	0	-3	-25	-14	-3	56*
SMILES	zVAD death inh	TNF death inh	Mcl1 Bid PPI	Mcl1 Noxa PPI	Calpain2 inh	Mcl-1 Bim block
O=C(NC1=C(Nc2ccc(Cl)cc2)C(=O)c2ccccc2C1=O)c1ccccc1	1	2	-18	61*	1	-23
CC(=O)c1c(C)oc2ccc(NS(=O)(=O)c3cccs3)cc12	2	1	-37	16	-2	0
CCOC(=O)C1CCCN(c2c(Nc3ccc(C)c(C)c3)c(=O)c2=O)C1 (centres undefined)	3	2	-7	-7	20	-4
CCOC(=O)C1CCN(Cc2cc(C(C)(C)C)c(O)c(C(C)(C)C)c2)CC1	-1	-2	-26	-28	14	-2
CCOC(=O)c1c(C)oc2c1c(C(c1ccccc1)N1CCOCC1)c(O)c1ccccc12 (centres undefined)	0	-5	60*	58*	-20	1
COC(=O)c1cccc(OCC(O)Cn2ccnc2)c1 (centres undefined)	1	1	91*	9	21	-1
CC(=O)OC(C(=O)NC1CCCCC1)c1ccc(Cl)c(Cl)c1 (centres undefined)	3	70*	-13	-2	44	3
COc1ccc(C(=O)/C=C(\N)C(F)(F)F)c(O)c1	2	1	16	69*	21	0
Cc1ccc2nc(-c3ccc(SCC(=O)Nc4nnc(C)s4)nc3)[nH]c2c1	2	3	70*	68*	-105	-4
Cc1cc2c(C)cc(=O)[nH]c2cc1NC(=O)CCl	62	0	5	25	-8	.
COc1ccc(-c2nnc(SCC(=O)NCc3ccco3)n2C)cc1	0	-2	-11	10	-12	1
CN(C)c1cccc(C(=O)OCC(=O)NCC2CCCO2)c1 (centres undefined)	0	0	-16	-8	-40	0
C1=CC2CC1CC2CNCc1ccco1 (centres undefined)	0	1	-11	8	-24	-1
Cc1cc(C)c(S(=O)(=O)N2CCCCC2)c(C)c1N(C)S(=O)(=O)c1ccc(Cl)cc1	2	1	-43	-9	8	-8
CN(C)/C=C/C(=C\C(=O)C(F)(F)F)Nc1ccc(C(F)(F)F)cc1	3	0	-14	10	-4	1
COc1ccc(/C=N/NC(=O)C(=O)/C=C2\NC3(CCCC3)Cc3ccccc32)cc1	1	2	-29	16	-35	-4
C#CCOCCOCCOCCNc1nc(N2CCN(C(=O)[C@H](CCC(=O)O)n3cc(C(N)Cc4ccc(O)cc4)nn3)CC2)nc(N2CCN(C(=O)[C@H](CCC(=O)O)n3cc(C(N)CC(C)C)nn3)CC2)n1 (some centres undefined)	2	0	60*	36	-4	-4
CCOC(=O)C1C(c2cccs2)NC(=O)N(C)C1(O)C(F)(F)F (centres undefined)	0	3	61*	0	-6	-1
O=[N+]([O-])c1ccc(Cl)c(-c2ccc(/C=N/c3c(-c4ccco4)nc4ccccn34)o2)c1	0	-8	55*	41	-27	2
CCCCCCCCCn1c2c(c(=N)c3c1CCC3)CCC2	4	-17	3	12	51*	-46
COc1ccc(OC)c(S(=O)(=O)Nc2ccc(O)c3ccccc23)c1	0	-17	-20	51*	-26	0
CCN(CC)c1ccc(/C=N/Nc2ccccc2)c(O)c1	0	-3	-123	57*	12	0
